# A number with no mark means an inactive call. Records with an inconclusive call do not appear. Where a call stands in place of a potency, no number is given. The source made the active and inactive calls. Unless noted, calls come from the whole dose curve; as a rule, active = well fitted curve in the direction sought with a large enough effect in the repeat runs; inconclusive = weak or mixed curves; inactive = no such curve, though single readings can be large; an effect the other way counts as inactive or inconclusive.
# Columns and labels:
# [1] = target: Voltage-gated inwardly rectifying potassium channel KCNH2 (Homo sapiens) (UniProt Q12809); experiment: Human Ether-a-go-go-Related Gene (hERG) channel small molecule antagonists: fluorescence cell-based qHTS assay (AID 1671200); note: nearly all actives have a fitted effect of over 50% in size; note: potency is the fitted concentration of half-maximal effect;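 for activity change, negative = inhibition: hERG-expressing U2OS cells given a thallium stimulus after FluxOR II dye loading; series mostly up to about 77 µM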
# Sequence of Voltage-gated inwardly rectifying potassium channel KCNH2 (Homo sapiens) (Q12809 whole entry, looked up): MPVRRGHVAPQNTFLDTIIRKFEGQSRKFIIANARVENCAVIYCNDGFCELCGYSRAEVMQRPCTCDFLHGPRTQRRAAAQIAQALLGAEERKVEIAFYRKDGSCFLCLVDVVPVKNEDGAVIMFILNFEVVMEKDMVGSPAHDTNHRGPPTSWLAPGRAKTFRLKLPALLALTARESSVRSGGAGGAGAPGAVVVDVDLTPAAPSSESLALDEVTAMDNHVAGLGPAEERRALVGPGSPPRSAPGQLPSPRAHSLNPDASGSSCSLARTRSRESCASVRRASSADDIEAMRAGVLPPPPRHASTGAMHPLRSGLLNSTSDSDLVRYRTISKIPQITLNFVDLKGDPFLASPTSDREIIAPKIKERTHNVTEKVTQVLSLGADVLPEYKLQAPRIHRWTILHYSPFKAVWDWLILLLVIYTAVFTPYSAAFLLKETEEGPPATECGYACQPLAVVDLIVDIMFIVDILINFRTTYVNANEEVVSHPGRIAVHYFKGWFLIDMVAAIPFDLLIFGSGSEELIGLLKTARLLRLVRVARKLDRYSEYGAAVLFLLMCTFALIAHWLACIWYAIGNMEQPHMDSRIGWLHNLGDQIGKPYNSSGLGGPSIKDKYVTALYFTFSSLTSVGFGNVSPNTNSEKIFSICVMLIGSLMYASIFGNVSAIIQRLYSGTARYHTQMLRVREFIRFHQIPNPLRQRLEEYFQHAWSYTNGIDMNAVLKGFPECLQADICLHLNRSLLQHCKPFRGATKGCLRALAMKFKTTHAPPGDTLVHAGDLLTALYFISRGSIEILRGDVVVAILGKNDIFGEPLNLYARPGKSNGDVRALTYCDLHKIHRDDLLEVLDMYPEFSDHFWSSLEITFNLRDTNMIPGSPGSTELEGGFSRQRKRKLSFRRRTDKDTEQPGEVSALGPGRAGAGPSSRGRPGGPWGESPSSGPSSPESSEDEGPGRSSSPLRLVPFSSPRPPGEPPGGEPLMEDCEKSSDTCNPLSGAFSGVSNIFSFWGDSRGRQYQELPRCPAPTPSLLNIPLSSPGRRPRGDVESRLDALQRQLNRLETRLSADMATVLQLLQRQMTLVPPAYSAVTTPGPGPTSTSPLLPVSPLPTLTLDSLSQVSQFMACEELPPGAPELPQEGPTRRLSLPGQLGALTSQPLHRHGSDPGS
# Summary of the method: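 Measured: Tl+ flux via fluorescence (480/540 nm) in hERG-expressing U2OS cells after 1 h dye loading at room temperature.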
# [2] = target: Acetylcholinesterase (Homo sapiens) (UniProt P22303); experiment: Acetylcholinesterase (AChE) small molecule antagonists: enzyme-based qHTS assay with human liver microsomes (AID 1347399; calls by dose curve; note: nearly all actives have a fitted effect of over 60% in size); conditions: Potency: qHTS inhibition
# Sequence of Acetylcholinesterase (Homo sapiens) (P22303 whole entry, looked up): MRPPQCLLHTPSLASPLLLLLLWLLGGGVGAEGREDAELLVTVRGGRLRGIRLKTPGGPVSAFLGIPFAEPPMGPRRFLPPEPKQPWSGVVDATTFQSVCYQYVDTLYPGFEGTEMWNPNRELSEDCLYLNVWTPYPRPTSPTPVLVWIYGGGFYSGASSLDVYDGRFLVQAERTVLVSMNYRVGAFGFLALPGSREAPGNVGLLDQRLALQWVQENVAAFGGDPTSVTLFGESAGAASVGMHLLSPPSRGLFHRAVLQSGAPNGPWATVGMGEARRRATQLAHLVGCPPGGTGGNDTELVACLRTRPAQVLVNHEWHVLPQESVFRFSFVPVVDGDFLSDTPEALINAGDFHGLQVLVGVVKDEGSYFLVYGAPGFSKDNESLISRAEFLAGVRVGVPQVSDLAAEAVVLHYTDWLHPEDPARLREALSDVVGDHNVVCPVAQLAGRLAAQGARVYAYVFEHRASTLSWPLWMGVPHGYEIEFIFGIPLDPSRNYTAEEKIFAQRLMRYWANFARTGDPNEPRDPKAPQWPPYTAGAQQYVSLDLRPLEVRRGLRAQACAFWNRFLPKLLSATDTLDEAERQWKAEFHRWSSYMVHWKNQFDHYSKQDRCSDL
# Summary of the method: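 Recombinant human AChE (50 mU/mL in the enzyme mix) and human liver microsomes (0.25 mg/mL final) were preincubated with compound and NADPH (0.25 mg/mL final) for 30 min at 37 C. Acetylthiocholine/DTNB was then added; thiocholine was read colorimetrically after 10 min at room temperature.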
# [3] = target: Cytochrome P450 2D6 (Homo sapiens) (UniProt P10635); experiment: Cytochrome P450 Family 2 Subfamily D Member 6 (CYP2D6) small molecule antagonists: luciferase reporter qHTS assay (AID 1671196); note: nearly all actives have a fitted effect of over 50% in size; note: potency is the fitted concentration of half-maximal effect; for activity change, negative = inhibition: series mostly up to about 120 µM
# Sequence of Cytochrome P450 2D6 (Homo sapiens) (P10635 whole entry, looked up): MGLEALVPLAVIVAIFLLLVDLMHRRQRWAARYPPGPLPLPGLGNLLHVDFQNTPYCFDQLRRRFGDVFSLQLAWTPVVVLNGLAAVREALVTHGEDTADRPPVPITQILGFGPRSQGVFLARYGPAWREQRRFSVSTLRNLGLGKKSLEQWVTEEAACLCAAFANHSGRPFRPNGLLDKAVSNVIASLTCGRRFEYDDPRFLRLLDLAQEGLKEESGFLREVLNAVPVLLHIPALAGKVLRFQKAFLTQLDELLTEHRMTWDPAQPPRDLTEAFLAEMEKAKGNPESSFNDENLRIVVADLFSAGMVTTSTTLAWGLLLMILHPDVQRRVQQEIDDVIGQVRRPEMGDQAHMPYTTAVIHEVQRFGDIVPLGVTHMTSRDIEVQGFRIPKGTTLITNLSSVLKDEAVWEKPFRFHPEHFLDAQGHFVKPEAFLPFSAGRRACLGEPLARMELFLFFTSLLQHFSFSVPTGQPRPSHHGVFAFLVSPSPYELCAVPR
# Summary of the method: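 Chemicals tested for interference with CYP2D6 activity; proluciferin substrate, NADPH regeneration, 1 h at room temperature, luminescent detection.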
# [4] = target: Cytochrome P450 2C19 (Homo sapiens) (UniProt P33261); experiment: Cytochrome P450 Family 2 Subfamily C Member 19 (CYP2C19) small molecule antagonists: luciferase reporter qHTS assay (AID 1671197); note: nearly all actives have a fitted effect of over 65% in size; note: potency is the fitted concentration of half-maximal effect; for activity change, negative = inhibition: series mostly up to about 120 µM
# Sequence of Cytochrome P450 2C19 (Homo sapiens) (P33261 whole entry, looked up): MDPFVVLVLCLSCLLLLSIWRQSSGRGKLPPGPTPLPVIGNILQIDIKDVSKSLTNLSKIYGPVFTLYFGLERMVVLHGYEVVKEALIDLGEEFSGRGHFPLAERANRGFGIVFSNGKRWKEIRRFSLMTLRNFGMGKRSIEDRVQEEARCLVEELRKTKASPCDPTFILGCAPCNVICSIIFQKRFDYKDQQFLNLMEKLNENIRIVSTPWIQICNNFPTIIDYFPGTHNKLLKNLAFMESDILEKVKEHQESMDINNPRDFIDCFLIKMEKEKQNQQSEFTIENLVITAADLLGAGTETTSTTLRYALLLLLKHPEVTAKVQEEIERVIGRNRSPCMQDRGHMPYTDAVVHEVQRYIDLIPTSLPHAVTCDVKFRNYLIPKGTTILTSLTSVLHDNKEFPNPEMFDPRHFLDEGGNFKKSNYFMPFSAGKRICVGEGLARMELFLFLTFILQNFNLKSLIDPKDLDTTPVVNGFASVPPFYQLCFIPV
# Summary of the method: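 Enzyme-substrate mix with proluciferin substrate (P450-Glo CYP2C19 system) preincubated with compounds 10 min at room temperature; NADPH regeneration solution added, 37C for 1 h; detection reagent stops reaction, luminescence read after 20 min. Ketoconazole positive control.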
# [5] = target: Cytochrome P450 2C9 (Homo sapiens) (UniProt P11712); experiment: Cytochrome P450 Family 2 Subfamily C Member 9 (CYP2C9) small molecule antagonists: luciferase reporter qHTS assay (AID 1671198); note: nearly all actives have a fitted effect of over 50% in size; note: potency is the fitted concentration of half-maximal effect; for activity change, negative = inhibition: series mostly up to about 120 µM
# Sequence of Cytochrome P450 2C9 (Homo sapiens) (P11712 whole entry, looked up): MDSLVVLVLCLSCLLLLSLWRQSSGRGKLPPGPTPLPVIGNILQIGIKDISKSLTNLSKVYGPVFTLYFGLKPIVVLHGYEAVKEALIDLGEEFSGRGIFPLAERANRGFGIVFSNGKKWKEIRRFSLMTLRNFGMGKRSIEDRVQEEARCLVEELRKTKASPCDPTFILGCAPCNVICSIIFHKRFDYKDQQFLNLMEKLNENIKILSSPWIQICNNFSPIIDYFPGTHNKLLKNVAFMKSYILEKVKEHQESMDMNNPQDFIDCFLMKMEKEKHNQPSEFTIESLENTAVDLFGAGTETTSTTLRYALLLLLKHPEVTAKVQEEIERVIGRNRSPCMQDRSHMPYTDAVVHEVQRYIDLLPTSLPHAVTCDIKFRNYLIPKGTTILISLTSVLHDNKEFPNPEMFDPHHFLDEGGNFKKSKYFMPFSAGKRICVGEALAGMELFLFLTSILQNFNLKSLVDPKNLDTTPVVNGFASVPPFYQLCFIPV
# Summary of the method: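 CYP2C9 activity was measured with a P450-Glo proluciferin substrate. Enzyme–substrate mix was held with compound for 10 min at room temperature, then NADPH regeneration solution was added for 1 h at 37C. Luciferin product was read as luminescence.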
# [6] = target: Cytochrome P450 1A2 (Homo sapiens) (UniProt P05177); experiment: Cytochrome P450 Family 1 Subfamily A Member 2 (CYP1A2) small molecule antagonists: luciferase reporter qHTS assay (AID 1671199); note: nearly all actives have a fitted effect of over 50% in size; note: potency is the fitted concentration of half-maximal effect; for activity change, negative = inhibition: series mostly up to about 120 µM
# Sequence of Cytochrome P450 1A2 (Homo sapiens) (P05177 whole entry, looked up): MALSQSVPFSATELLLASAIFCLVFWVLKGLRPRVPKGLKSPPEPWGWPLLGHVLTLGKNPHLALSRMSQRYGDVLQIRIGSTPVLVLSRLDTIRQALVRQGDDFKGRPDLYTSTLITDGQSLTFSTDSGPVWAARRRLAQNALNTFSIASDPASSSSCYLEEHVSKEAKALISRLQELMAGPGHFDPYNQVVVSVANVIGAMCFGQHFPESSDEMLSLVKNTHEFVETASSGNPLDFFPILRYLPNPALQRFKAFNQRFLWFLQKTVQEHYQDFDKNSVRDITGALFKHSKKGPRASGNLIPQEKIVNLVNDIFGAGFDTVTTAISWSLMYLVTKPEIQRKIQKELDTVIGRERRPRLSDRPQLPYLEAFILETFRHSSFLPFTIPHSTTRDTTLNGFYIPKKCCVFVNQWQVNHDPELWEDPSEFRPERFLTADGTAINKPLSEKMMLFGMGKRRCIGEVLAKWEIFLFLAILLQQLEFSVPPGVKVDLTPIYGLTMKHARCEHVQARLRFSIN
# Summary of the method: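 Read-out is luminescence from luciferin detection reagent (20 min) proportional to CYP1A2 activity; compounds in DMSO preincubated 10 min with enzyme and proluciferin substrate, then NADPH regeneration solution, 1 h, room temperature.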
# [7] = target: Cytochrome P450 3A4 (Homo sapiens) (UniProt P08684); experiment: Cytochrome P450 Family 3 Subfamily A Member 4 (CYP3A4) small molecule antagonists: luciferase reporter qHTS assay (AID 1671201); note: nearly all actives have a fitted effect of over 50% in size; note: potency is the fitted concentration of half-maximal effect; for activity change, negative = inhibition: series mostly up to about 120 µM
# Sequence of Cytochrome P450 3A4 (Homo sapiens) (P08684 whole entry, looked up): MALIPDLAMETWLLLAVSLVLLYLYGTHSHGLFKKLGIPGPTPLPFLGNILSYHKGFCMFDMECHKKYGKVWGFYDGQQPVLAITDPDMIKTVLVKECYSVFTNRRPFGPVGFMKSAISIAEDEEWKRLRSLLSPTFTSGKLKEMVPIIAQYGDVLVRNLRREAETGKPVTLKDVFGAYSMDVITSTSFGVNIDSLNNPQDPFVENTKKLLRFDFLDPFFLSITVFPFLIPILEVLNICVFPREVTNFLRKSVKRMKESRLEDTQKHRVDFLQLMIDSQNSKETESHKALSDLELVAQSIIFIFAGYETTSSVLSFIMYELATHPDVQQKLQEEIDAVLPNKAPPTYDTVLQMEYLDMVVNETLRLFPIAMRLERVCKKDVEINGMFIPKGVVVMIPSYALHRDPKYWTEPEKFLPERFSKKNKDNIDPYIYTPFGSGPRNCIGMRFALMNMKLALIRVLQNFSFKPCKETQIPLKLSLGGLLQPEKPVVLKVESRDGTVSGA
# Summary of the method: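 Setup: enzyme-substrate mix, compound pin transfer, 10 min RT. Reaction: NADPH regeneration solution, 1 h RT. Readout: detection reagent stops turnover, luminescence measured after 20 min, expressed in relative luminescence units.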
# [8] = target: Acetylcholinesterase (Homo sapiens) (UniProt P22303); experiment: Acetylcholinesterase (AChE) small molecule antagonists: fluorescence cell-based qHTS assay (AID 1347398; calls by dose curve; note: nearly all actives have a fitted effect of over 50% in size); conditions: Potency: AChE activity
# Summary of the method: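 Cellular AChE inhibition: SH-SY5Y cells treated with test chemical for 30 min at 37 C, then acetylthiocholine hydrolysis followed over 40 min at room temperature via thiocholine-reactive Thiolite Green fluorescence (490/520 nm).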
smiles,measurement,setting,value
CN,Potency,[1],inactive
O=[N+]([O-])[O-].[Tl+],Potency,[1],inactive
[Cl-].[Cl-].[Cl-].[Yb+3],Potency,[1],inactive
CCOP(=S)(OCC)Oc1cc(C)nc(N(CC)CC)n1,Potency,[2],inactive
same,Potency,[3],50.2 µM (active)
same,Potency,[4],0.399 µM (active)
same,Potency,[5],11.2 µM (active)
same,Potency,[6],3.56 µM (active)
same,Potency,[1],inactive
same,Potency,[7],0.633 µM (active)
O=C(O)[C@H](O)[C@@H](O)C(=O)O,Potency,[8],inactive
same,Potency,[1],inactive
CC(C)(C)c1ccc(OP(=O)(Oc2ccccc2)Oc2ccccc2)cc1,Potency,[2],inactive
same,Potency,[3],inactive
same,Potency,[4],5.06 µM (active)
same,Potency,[5],5.06 µM (active)
same,Potency,[6],16 µM (active)
same,Potency,[1],15.6 µM (active)
same,Potency,[7],inactive
COc1ccc(Cc2nccc3cc(OC)c(OC)cc23)cc1OC,Potency,[6],inactive
same,Potency,[1],inactive
CCOP(=O)(OCC)Oc1nc(Cl)c(Cl)cc1Cl,Potency,[3],5.61 µM (active)
same,Potency,[4],3.15 µM (active)
same,Potency,[6],1.58 µM (active)
same,Potency,[1],inactive
same,Potency,[7],inactive
CC(=O)[O-].CC(=O)[O-].CC(=O)[O-].[Sb+3],"activity change, negative = inhibition",[1],0.0833% [at 2.72 µM]
Oc1ccc2[nH]cc(CCCCN3CC=C(c4ccccc4)CC3)c2c1,Potency,[1],2.68 µM (active)
CC(=O)[O-].CC(=O)[O-].O.O.O.[Pb+2],Potency,[1],inactive
CC(=O)[O-].CC(=O)[O-].CC(=O)[O-].[Cr+3],Potency,[1],inactive
COc1ccc2[nH]cc(CCN(C(C)C)C(C)C)c2c1,Potency,[3],4.09 µM (active)
same,Potency,[4],inactive
same,Potency,[5],inactive
same,Potency,[6],40.9 µM (active)
same,Potency,[1],28.2 µM (active)
same,Potency,[7],inactive
CCCC[N+]1(C)CCCC1 (tested in a mixture with another compound),Potency,[4],inactive
same,Potency,[5],inactive
same,Potency,[1],inactive
same,Potency,[7],inactive
CCn1cc[n+](C)c1 (tested in a mixture with another compound),Potency,[3],inactive
same,Potency,[4],inactive
same,Potency,[6],inactive
same,Potency,[1],inactive
same,Potency,[7],inactive
CCN(CC)C(=O)N[C@@H]1C=C2c3cccc4[nH]cc(c34)C[C@@H]2N(C)C1,Potency,[2],inactive

# Source: PubChem BioAssay (Tox21)
